# PostGolgi yeast – growth inhibition of a yeast mutant, post-Golgi transport screen | 0.9% of 98,000 active | post-Golgi transport phenotypic cell assay | inhibition, % at 10 µM | AID 739;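 note: yeast cells grown in 1536-well plates; yeast grown about 18 h at 30C before absorbance read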
# CYP2C19 inhib – inhibitors of human CYP2C19; 21% of 96,000 active; inhibition, % at 5 µM; AID 778; P33261; CYP2C19 Supersomes, luciferin-H EGE luminescence, 30 min;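 active = CYP2C19 inhibition above a set limit at 5 µM in the primary screen, cut at about 50% in these data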
# PostGolgi ctrl – yeast control strain growth, post-Golgi counter-screen; efflux-deficient yeast background strain, growth absorbance A615, 16 h; inhibition, % at 10 µM; 5% of 98,000 active; AID 738
# CYP2C9 inh – human CYP2C9 inhibition; inhibition, % at 5 µM; CYP2C9 Supersomes, luciferin-H conversion, luminescence; 20% of 96,000 active; P11712;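 active = blocking of liver enzyme CYP2C9 beyond about 50% at 5 µM, limit read from the data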
# Target sequence (P11712 whole entry, looked up): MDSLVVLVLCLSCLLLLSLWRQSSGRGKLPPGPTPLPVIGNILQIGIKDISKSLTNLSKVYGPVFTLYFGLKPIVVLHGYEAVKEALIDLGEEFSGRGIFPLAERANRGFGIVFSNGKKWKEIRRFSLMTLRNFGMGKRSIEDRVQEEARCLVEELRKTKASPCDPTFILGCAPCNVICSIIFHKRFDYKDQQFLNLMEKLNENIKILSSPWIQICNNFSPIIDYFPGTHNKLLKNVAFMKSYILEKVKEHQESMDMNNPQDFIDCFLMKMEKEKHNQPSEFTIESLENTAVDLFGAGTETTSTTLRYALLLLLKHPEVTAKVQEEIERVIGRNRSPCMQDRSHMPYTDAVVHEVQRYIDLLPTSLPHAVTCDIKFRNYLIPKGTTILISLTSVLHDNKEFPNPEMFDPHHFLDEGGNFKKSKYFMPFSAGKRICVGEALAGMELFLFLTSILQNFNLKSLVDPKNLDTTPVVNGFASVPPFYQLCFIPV
# CYP2C19 activ – cytochrome P450 2C19 (human) activation; recombinant CYP2C19, luciferin-H EGE luminescence; stronger effect = higher value; 0 = fully inhibited enzyme, 1 = untreated enzyme; activation factor at 5 µM; 96,000 tested, under 10 active;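 active = activation factor of at least 2 at 5 µM in the primary screen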
# CYP2C9 activ – activators of human CYP2C9; activation factor at 5 µM; P11712; recombinant CYP2C9, luciferin-H conversion, luminescence; stronger effect = higher value; factor 1 = untreated enzyme, 0 = blocked; 1.4% of 96,000 active;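 active = activation factor of 2 or more for CYP2C9 at a 5 µM dose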
# A number is an active result; - = inactive; . = no result shown. An excerpt weighted towards active compounds, which were near 32% of everything screened. Cut-off read from the data, not from the text of the source, unless noted: active = inhibition above about 30%; inactive = the rest.
SMILES,PostGolgi yeast,CYP2C19 inhib,PostGolgi ctrl,CYP2C9 inh,CYP2C19 activ,CYP2C9 activ
Cc1ccccc1OCCCC(=O)Nc1nccs1,-,80,-,-,-,-
O=C(Nc1cccc(O)c1)c1cc(-c2ccco2)on1,-,-,-,-,-,2
Cc1ccc(S(=O)(=O)N(C)Cc2ccc(-c3nnco3)cc2)cc1,-,-,-,-,-,-
O=C(NCc1cccs1)c1cccc(Nc2nc3ccc(Br)cc3[nH]2)c1,-,-,-,83,-,-
CC(c1ccccc1)N1CC(C(=O)N2CCN(c3ccc(F)cc3)CC2)CC1=O (stereo unspecified),-,-,-,-,-,-
O=C(Cn1cc(/C=N/O)c2ccccc21)N1CCOCC1,-,-,-,-,-,-
O=C(CSc1n[nH]c(-c2ccccc2Br)n1)NC(=O)NCc1ccco1,-,-,-,59,-,-
CC(C)Cn1c(-c2nn(C)cc2Cl)n[nH]c1=S,-,57,-,-,-,-
Cc1ccc(/C=N\NC(=O)c2cc(OCC(F)(F)F)ccc2OCC(F)(F)F)cc1,-,-,-,-,-,-
Cc1ccc2c(c1)cc(CN(Cc1cccnc1)C(=O)NCc1ccccc1)c1nnnn12,-,90,-,65,-,-
O=C(Oc1ccc2[nH]cc(CCN3C(=O)c4ccccc4C3=O)c2c1)c1ccco1,-,-,-,76,-,-
COc1ccc(N(CC(=O)NCc2ccc3c(c2)OCO3)S(=O)(=O)c2c(C)nn(C)c2C)cc1,-,87,-,-,-,-
CCOC(=O)C1=C(C)OC(N)=C(C#N)C1c1ccc(O)c(OC)c1 (stereo unspecified),-,-,-,-,-,-
O=C1CC(C2CCCO2)C(=O)N1c1cccc(Cl)c1 (stereo unspecified),-,-,-,-,-,-
CCOc1ccc(NC(=O)C23CC4CC(C2)CC(c2ccccc2)(C4)C3)cc1,-,-,-,-,-,-
COc1ccc(/C=N/c2nc3ccccc3n2C)cc1OC,-,-,-,-,-,-
CCOC(=O)C1CCCN(Cc2ccc(OCC)cc2)C1 (stereo unspecified),-,76,-,-,-,-
CCOC(=O)c1sc2ncn(CC(=O)NCC3CCCO3)c(=O)c2c1C (stereo unspecified),-,-,-,-,-,-
COc1ccc(C2c3sc(=O)[nH]c3SC3C(=O)N(c4ccccc4)C(=O)C32)cc1 (stereo unspecified),-,62,-,81,-,-
O=C1c2ccccc2C(Nc2ccc(S(=O)(=O)N3CCOCC3)cc2)N1c1ccccn1 (stereo unspecified),-,-,-,77,-,-
COc1ccccc1CN1C(=S)SC(C)(C)C1NO (stereo unspecified),-,91,-,68,-,-
c1ccc(-n2nnc3c(N4CCOCC4)ncnc32)cc1,-,-,-,-,-,-
COc1cc(OC)cc(OCC(O)Cn2ccnc2C)c1 (stereo unspecified),-,-,-,-,-,-
CC(C)C(=O)Nc1nnc(CSCc2ccccc2F)s1,-,69.9,-,-,-,-
O=C(CN1CCOCCOCCOCC1)Nc1ccccc1,-,-,-,-,-,-
SMILES,PostGolgi yeast,CYP2C19 inhib,PostGolgi ctrl,CYP2C9 inh,CYP2C19 activ,CYP2C9 activ
Cc1csc(SCC(=O)NCc2cccs2)n1,-,-,38,-,-,-
Cc1ccc2c(c1)NC(=O)C(CC(=O)NCc1cccnc1)O2 (stereo unspecified),-,-,-,-,-,-
CCOC(=O)N1CCC(NC2CCCCCCC2)CC1,-,58,-,-,-,-
Cc1ccc(C(=O)NNC(=S)Nc2cccc3ccccc23)s1,-,-,-,65,-,-
C=CCc1ccccc1OCC(CN1CCCCC1)OC(C)=O (stereo unspecified),-,53,-,-,-,-
O=C1c2ccccc2C(=O)N1c1ccc(Cl)cn1,-,-,-,-,-,-
COc1cc(C(=O)Oc2c(CN3CCOCC3)cc(Cl)c3cccnc23)cc(OC)c1OC,-,66,-,-,-,-
O=S(=O)(c1cccs1)N1CCN(CC(O)COc2cccc(Br)c2)CC1 (stereo unspecified),-,-,-,-,-,-
CCCCn1c(SCC(=O)Nc2ccccc2C(F)(F)F)nc2ccsc2c1=O,-,-,-,-,-,-
Cc1ccc(/C=C/C(=O)C2C(=O)c3ccccc3C2=O)cc1,-,-,-,99,-,-
O=C(CSc1nc(N2CCCCC2)nc(N2CCCCC2)n1)N1CCc2ccccc21,-,-,-,-,-,-
c1cc(-c2nnc3n2CCC3)[nH]n1,-,-,-,-,-,-
Cc1ccc(-c2nnc(SCc3nc(N)nc(Nc4ccccc4C)n3)n2N)cc1,-,-,-,-,-,-
O=c1c2c([nH]c3ccccc13)CCCC2,-,-,-,-,-,2.4
CCOC(=O)C1CCCN(C(=O)c2cnn3c(C(F)(F)F)cc(-c4ccccc4)nc23)C1 (stereo unspecified),-,-,-,-,-,-
Cc1ccc(S(=O)(=O)Nc2cc(C(=O)N3CCOCC3)ccc2N2CCCCC2)cc1,-,-,-,57.2,-,-
Cc1ccc2c(c1)cc(CN(CCc1ccccc1)C(=O)N1CCOCC1)c1nnnn12,-,53,-,64,-,-
CC(=O)c1cccc(NS(=O)(=O)N2CCCCC2)c1,-,60,-,-,-,-
CCC1(C)Cc2c(sc3nnn(CC(=O)Nc4ccc(C)cc4)c(=O)c23)CO1 (stereo unspecified),-,-,-,-,-,-
Fc1cccc(Cl)c1Cn1nnc2c(-n3ccnc3)ncnc21,-,95,-,66,-,-
O=C(/C=C\Nc1cccc(F)c1)c1ccc2c(c1)OCO2,-,-,-,-,-,-
CCOc1ccc(S(=O)(=O)Nc2ccc3c(c2)OCO3)c2cccnc12,-,81.8,-,-,-,-
COCCCNC(=O)CS(=O)Cc1nc(-c2cccc(OC)c2)oc1C (stereo unspecified),-,-,-,-,-,-
CCC(Sc1nnc(-c2ccc(C)c(Cl)c2)n1CC)C(=O)Nc1nccs1 (stereo unspecified),-,-,-,-,-,-
O=C(c1cccn2c(=O)c3ccc(Cl)cc3nc12)N1CCN(Cc2ccc3c(c2)OCO3)CC1,-,-,-,70,-,-
CCCC1C2C(=O)N(c3ccccc3OC)C(=O)C2ON1c1ccccc1 (stereo unspecified),-,94.8,-,69.8,-,-
CCCCn1c(SCC(=O)NCc2cccs2)nc2c1c(=O)n(C)c(=O)n2C,-,-,-,-,-,-

# High-throughput results as filed in PubChem BioAssay.
